Measured values taken from the supplement of paper PMC4466140.

B1: unnamed (peptide)
chain: VKPRQLFPIPLNKVD

Target: AgAbp1
Test: SPOT peptide array binding signal intensity (averaged, normalized) (arbitrary units (background-subtracted, floor 0; scale differs between SH3 domains)); higher = stronger binding of the SH3 domain to the peptide
Outline: (§1)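 Binding signal is given in arbitrary units that differ between domains and is the normalized, background-subtracted spot intensity averaged across replicates. Each GST-SH3 fusion from one of four yeast species was made in E. coli BL21(DE3), purified on glutathione Sepharose and incubated at 10 μg/ml overnight at 4°C on cellulose-bound synthetic 15-mer peptides in which cysteines were replaced by serines. Detection used anti-GST antibody, an HRP anti-mouse secondary and luminol, followed by imaging and Genespotter quantification.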

| Binder | SPOT peptide array binding signal intensity |
| --- | --- |
| B1 | 5 |

Target: AgBbc1
Test: as above
Outline: as §1

| Binder | SPOT peptide array binding signal intensity |
| --- | --- |
| B1 | ≤ 0 |

Target: AgBem1-D1
Test: as above
Outline: as §1

| Binder | SPOT peptide array binding signal intensity |
| --- | --- |
| B1 | 14.5 |

Target: AgBzz1-D1
Test: as above
Outline: as §1

| Binder | SPOT peptide array binding signal intensity |
| --- | --- |
| B1 | 61 |

Target: AgBzz1-D2
Test: as above
Outline: as §1

| Binder | SPOT peptide array binding signal intensity |
| --- | --- |
| B1 | 40.5 |

Target: AgCyk3
Test: as above
Outline: as §1

| Binder | SPOT peptide array binding signal intensity |
| --- | --- |
| B1 | ≤ 0 |

Target: AgFus1
Test: as above
Outline: as §1

| Binder | SPOT peptide array binding signal intensity |
| --- | --- |
| B1 | 23 |

Target: AgHof1
Test: as above
Outline: as §1

| Binder | SPOT peptide array binding signal intensity |
| --- | --- |
| B1 | 56.2 |

Target: AgHse1
Test: as above
Outline: as §1

| Binder | SPOT peptide array binding signal intensity |
| --- | --- |
| B1 | 60.5 |

Target: AgLsb1
Test: as above
Outline: as §1

| Binder | SPOT peptide array binding signal intensity |
| --- | --- |
| B1 | 1600 |

Target: AgLsb4
Test: as above
Outline: as §1

| Binder | SPOT peptide array binding signal intensity |
| --- | --- |
| B1 | ≤ 0 |

Target: AgMyo5
Test: as above
Outline: as §1

| Binder | SPOT peptide array binding signal intensity |
| --- | --- |
| B1 | 1 |

Target: AgNbp2
Test: as above
Outline: as §1

| Binder | SPOT peptide array binding signal intensity |
| --- | --- |
| B1 | 18 |

Target: AgRvs167
Test: as above
Outline: as §1

| Binder | SPOT peptide array binding signal intensity |
| --- | --- |
| B1 | 5 |

Target: AgSho1
Test: as above
Outline: as §1

| Binder | SPOT peptide array binding signal intensity |
| --- | --- |
| B1 | 8 |

Target: AgSla1-D1-D2
Test: as above
Outline: as §1

| Binder | SPOT peptide array binding signal intensity |
| --- | --- |
| B1 | 1 |

Target: AgSla1-D3
Test: as above
Outline: as §1

| Binder | SPOT peptide array binding signal intensity |
| --- | --- |
| B1 | 8.5 |

Target: CaAbp1-D1
Test: as above
Outline: as §1

| Binder | SPOT peptide array binding signal intensity |
| --- | --- |
| B1 | 98 |

Target: CaAbp1-D2
Test: as above
Outline: as §1

| Binder | SPOT peptide array binding signal intensity |
| --- | --- |
| B1 | 43 |

Target: CaBbc1
Test: as above
Outline: as §1

| Binder | SPOT peptide array binding signal intensity |
| --- | --- |
| B1 | 9 |

Target: CaBem1-D1
Test: as above
Outline: as §1

| Binder | SPOT peptide array binding signal intensity |
| --- | --- |
| B1 | 14 |

Target: CaBzz1-D1
Test: as above
Outline: as §1

| Binder | SPOT peptide array binding signal intensity |
| --- | --- |
| B1 | 110 |

Target: CaBzz1-D2
Test: as above
Outline: as §1

| Binder | SPOT peptide array binding signal intensity |
| --- | --- |
| B1 | 59 |

Target: CaCyk3
Test: as above
Outline: as §1

| Binder | SPOT peptide array binding signal intensity |
| --- | --- |
| B1 | ≤ 0 |

Target: CaFus1
Test: as above
Outline: as §1

| Binder | SPOT peptide array binding signal intensity |
| --- | --- |
| B1 | 138 |

Target: CaHof1
Test: as above
Outline: as §1

| Binder | SPOT peptide array binding signal intensity |
| --- | --- |
| B1 | 2 |

Target: CaHse1
Test: as above
Outline: as §1

| Binder | SPOT peptide array binding signal intensity |
| --- | --- |
| B1 | 3.25 |

Target: CaLsb1
Test: as above
Outline: as §1

| Binder | SPOT peptide array binding signal intensity |
| --- | --- |
| B1 | 0.5 |

Target: CaLsb4
Test: as above
Outline: as §1

| Binder | SPOT peptide array binding signal intensity |
| --- | --- |
| B1 | 7 |

Target: CaMyo5
Test: as above
Outline: as §1

| Binder | SPOT peptide array binding signal intensity |
| --- | --- |
| B1 | 1 |

Target: CaNbp2
Test: as above
Outline: as §1

| Binder | SPOT peptide array binding signal intensity |
| --- | --- |
| B1 | 105 |

Target: CaRvs167
Test: as above
Outline: as §1

| Binder | SPOT peptide array binding signal intensity |
| --- | --- |
| B1 | 54.5 |

Target: CaRvs167-3
Test: as above
Outline: as §1

| Binder | SPOT peptide array binding signal intensity |
| --- | --- |
| B1 | 3 |

Target: CaSho1
Test: as above
Outline: as §1

| Binder | SPOT peptide array binding signal intensity |
| --- | --- |
| B1 | 30 |

Target: CaSla1-D1-D2
Test: as above
Outline: as §1

| Binder | SPOT peptide array binding signal intensity |
| --- | --- |
| B1 | ≤ 0 |

Target: CaSla1-D3
Test: as above
Outline: as §1

| Binder | SPOT peptide array binding signal intensity |
| --- | --- |
| B1 | 3.25 |

Target: ScAbp1
Test: as above
Outline: as §1

| Binder | SPOT peptide array binding signal intensity |
| --- | --- |
| B1 | 71 |

Target: ScBbc1
Test: as above
Outline: as §1

| Binder | SPOT peptide array binding signal intensity |
| --- | --- |
| B1 | ≤ 0 |

Target: ScBem1-D1
Test: as above
Outline: as §1

| Binder | SPOT peptide array binding signal intensity |
| --- | --- |
| B1 | ≤ 0 |

Target: ScBzz1-D1
Test: as above
Outline: as §1

| Binder | SPOT peptide array binding signal intensity |
| --- | --- |
| B1 | 17 |

Target: ScBzz1-D2
Test: as above
Outline: as §1

| Binder | SPOT peptide array binding signal intensity |
| --- | --- |
| B1 | 135 |

Target: ScCyk3
Test: as above
Outline: as §1

| Binder | SPOT peptide array binding signal intensity |
| --- | --- |
| B1 | 3 |

Target: ScFus1
Test: as above
Outline: as §1

| Binder | SPOT peptide array binding signal intensity |
| --- | --- |
| B1 | 11 |

Target: ScHof1
Test: as above
Outline: as §1

| Binder | SPOT peptide array binding signal intensity |
| --- | --- |
| B1 | 3.75 |

Target: ScHse1
Test: as above
Outline: as §1

| Binder | SPOT peptide array binding signal intensity |
| --- | --- |
| B1 | 196 |

Target: ScLsb1
Test: as above
Outline: as §1

| Binder | SPOT peptide array binding signal intensity |
| --- | --- |
| B1 | 374 |

Target: ScLsb2
Test: as above
Outline: as §1

| Binder | SPOT peptide array binding signal intensity |
| --- | --- |
| B1 | 201 |

Target: ScLsb3
Test: as above
Outline: as §1

| Binder | SPOT peptide array binding signal intensity |
| --- | --- |
| B1 | 54.5 |

Target: ScLsb4
Test: as above
Outline: as §1

| Binder | SPOT peptide array binding signal intensity |
| --- | --- |
| B1 | ≤ 0 |

Target: ScMyo3
Test: as above
Outline: as §1

| Binder | SPOT peptide array binding signal intensity |
| --- | --- |
| B1 | 2 |

Target: ScMyo5
Test: as above
Outline: as §1

| Binder | SPOT peptide array binding signal intensity |
| --- | --- |
| B1 | 4 |

Target: ScNbp2
Test: as above
Outline: as §1

| Binder | SPOT peptide array binding signal intensity |
| --- | --- |
| B1 | 18 |

Target: ScPex13
Test: as above
Outline: as §1

| Binder | SPOT peptide array binding signal intensity |
| --- | --- |
| B1 | 1.5 |

Target: ScRvs167
Test: as above
Outline: as §1

| Binder | SPOT peptide array binding signal intensity |
| --- | --- |
| B1 | 48.3 |

Target: ScSho1
Test: as above
Outline: as §1

| Binder | SPOT peptide array binding signal intensity |
| --- | --- |
| B1 | 139 |

Target: ScSla1-D1-D2
Test: as above
Outline: as §1

| Binder | SPOT peptide array binding signal intensity |
| --- | --- |
| B1 | 1.5 |

Target: ScSla1-D3
Test: as above
Outline: as §1

| Binder | SPOT peptide array binding signal intensity |
| --- | --- |
| B1 | ≤ 0 |

Target: SpAbp1-D1
Test: as above
Outline: as §1

| Binder | SPOT peptide array binding signal intensity |
| --- | --- |
| B1 | 29 |

Target: SpBbc1
Test: as above
Outline: as §1

| Binder | SPOT peptide array binding signal intensity |
| --- | --- |
| B1 | ≤ 0 |

Target: SpBzz1-D1
Test: as above
Outline: as §1

| Binder | SPOT peptide array binding signal intensity |
| --- | --- |
| B1 | 156 |
